The source of these data is PubChem BioAssay (Tox21).

Molecules are shown by their SMILES. Values joined by “and” are separate entries in the source; they are usually repeats but may differ in a detail not shown here. Equal entries are not always repeated. Results filed as inconclusive are left out. Where a structure was tested more than once in an assay, its records may differ in their call. Active and inactive are the calls of the source. Unless noted, the call rests on the fitted dose curve; in most records, active means well fitted curve in the direction sought with a large enough effect in the repeat runs; inconclusive means weak or mixed curves; inactive means no such curve, though single readings can be large; an effect the other way counts as inactive or inconclusive.

Test [1] can be described thus: qHTS assay to identify small molecule agonists of the peroxisome proliferator-activated receptor delta (PPARd) signaling pathway - cell viability counter screen (AID 743211). Further: nearly all actives have a fitted effect of over 55% in size. Further: potency means the concentration at half of the fitted maximal effect. The procedure, abridged: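 Viability was measured as CellTiter-Glo luminescence (30 min, room temperature) in the same wells as the beta-lactamase readout. GeneBLAzer PPARd UAS-bla HEK293H cells received compound after 5 h plating and were incubated 17 h at 37 C.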

Test [2] in a line: qHTS assay to identify small molecule antagonists of the peroxisome proliferator-activated receptor delta (PPARd) signaling pathway - cell viability counter screen (AID 743213). Further: nearly all actives have a fitted effect of over 50% in size. Further: potency means the concentration at half of the fitted maximal effect. The procedure, abridged:
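HEK293H cells with the PPARd UAS-bla reporter, co-treated 17 h at 37 C with compounds and L165041 (300 nM final), were lysed with CellTiter-Glo. Luminescence indicated viable cell content.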
(In qHTS, concentration-response curves come from the screen itself.)

The nature of test [3]: qHTS assay to identify small molecule agonists of the farnesoid-X-receptor (FXR) signaling pathway - cell viability counter screen (AID 743218). Further: nearly all actives have a fitted effect of over 45% in size. Further: potency means the concentration at half of the fitted maximal effect. The procedure, abridged: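 HEK 293T FXR-bla cells; 5 h pre-incubation, 16 h compound exposure at 37 C; LiveBLAzer substrate 2 h RT, then CellTiter-Glo 30 min RT, luminescence.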
Test [4] is described as follows: qHTS assay to identify small molecule antagonists of the farnesoid-X-receptor (FXR) signaling pathway - cell viability counter screen (AID 743221; active means well fitted cell-killing curve with a large enough effect in the repeat runs, not every such curve was filed as active; further: nearly all actives have a fitted effect of over 50% in size; further: potency means the concentration at half of the fitted maximal effect). The procedure, abridged: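 Cytotoxicity counter screen run in the FXR-bla reporter wells: HEK 293T cells exposed to compound with 50 uM (final) chenodeoxycholic acid for 16 h, 37 C, then viability measured by CellTiter-Glo luminescence after 30 min, room temperature.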

A short description of test [5]: qHTS assay to identify small molecule agonists of the endoplasmic reticulum stress response signaling pathway - cell viability counter screen (AID 1159517; calls by dose curve; further: nearly all actives have a fitted effect of over 50% in size; further: potency means the concentration at half of the fitted maximal effect). The procedure, abridged: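 Luminescence readout: CellTiter-Glo, 30 min RT, same wells as the ESRE-bla reporter read. HeLa ESRE-bla, 1,500 cells/well, o/n 37 C; cpd 5 hr 37 C/5% CO2.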
Test [6] is described as follows: qHTS assay to identify small molecule antagonists of the retinoid-related orphan receptor gamma (ROR-gamma) signaling pathway - cell viability counter screen (AID 1159520). Further: nearly all actives have a fitted effect of over 50% in size. Further: potency means the concentration at half of the fitted maximal effect. The procedure, abridged: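 Tet-on ROR gamma CHO cells (1,000/well) were plated 4 hr, given compounds in DMSO for 2 hr at 37 C, then induced with 1 uM final doxycycline for 16 hr. Viability was read as ATP by CellTiter-Glo luminescence after 30 min.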

A short description of test [7]: qHTS assay to identify small molecule agonists of the AP-1 signaling pathway - cell viability counter screen (AID 1159525; calls by dose curve; further: nearly all actives have a fitted effect of over 55% in size; further: potency means the concentration at half of the fitted maximal effect). The procedure, abridged: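 ME-180 AP-1-bla, 2500 cells/well, Opti-MEM + 0.5% dialyzed FBS; overnight 37 °C; cpd 15-pt titration, 5 h 37 °C; CellTiter-Glo 30 min RT; luminescence read; normalised to TOAB and DMSO controls.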
Test [8] in a line: qHTS assay to identify small molecule agonists of the RXR signaling pathway - cell viability counter screen (AID 1159529). Further: nearly all actives have a fitted effect of over 50% in size. Further: potency means the concentration at half of the fitted maximal effect. The procedure, abridged: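 CellTiter-Glo luminescence gave viability in the wells also read for beta-lactamase. Cells (RXR-alpha-UAS-bla HEK 293T, 2% charcoal-stripped FBS medium) had 5 hr plating, then 16 hr compound exposure at 37 C; tetraoctyl ammonium bromide served as positive control.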

A short description of test [9]: qHTS assay to identify small molecule agonists of the vitamin D receptor (VDR) signaling pathway - cell viability counter screen (AID 743224). Further: nearly all actives have a fitted effect of over 50% in size. Further: potency means the concentration at half of the fitted maximal effect. The procedure, abridged: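 Luminescence from CellTiter-Glo, read after 30 min at room temperature, reports viability of VDR-bla cells treated with compounds for 16 h at 37C in the wells used for the beta-lactamase FRET read.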

Test [10] can be described thus: qHTS assay to identify small molecule antagonists of the vitamin D receptor (VDR) signaling pathway - cell viability counter screen (AID 743225). Further: nearly all actives have a fitted effect of over 50% in size. Further: potency means the concentration at half of the fitted maximal effect. Summed up: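 Cytotoxicity counter screen read by CellTiter-Glo luminescence (30 min, room temperature) in the same wells as the VDR-bla antagonist readout. HEK 293T VDR-UAS-bla cells had 16 h at 37C with compound and 3 nM (final) 1-alpha,25-dihydroxyvitamin D3, then 2 h with FRET substrate.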

Test [11] has as its target Nuclear receptor ROR-gamma (Homo sapiens) (UniProt P51449). In words: qHTS assay to identify small molecule antagonists of the retinoid-related orphan receptor gamma (ROR-gamma) signaling pathway (AID 1159521; further: nearly all actives have a fitted effect of over 50% in size; further: potency means the concentration at half of the fitted maximal effect). The procedure, abridged: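 Antagonist read-out: drop in luminescence (ONE-Glo) from an RORE-LUC reporter in CHO cells with doxycycline-inducible ROR-gamma; 2 hr compound pretreatment, 1 uM doxycycline, 16 hr incubation at 37 C.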

Test [12] concerns the target Vitamin D3 receptor (Homo sapiens) (UniProt P11473). In words: qHTS assay to identify small molecule antagonists of the vitamin D receptor (VDR) signaling pathway (AID 743223; active means well fitted inhibition curve with a large enough effect in the signal ratio in the repeat runs, not every such curve was filed as active; the % refers to the signal ratio). Summed up: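 Antagonist mode: compound added to VDR-bla cells alongside agonist 1alpha,25-dihydroxyvitamin D3 (3 nM final), incubation 16 h at 37C. Read-out is LiveBLAzer FRET fluorescence, 2 h at room temperature.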

Test [13] concerns the target Bile acid receptor (Homo sapiens) (UniProt Q96RI1). Briefly: qHTS assay to identify small molecule agonists of the farnesoid-X-receptor (FXR) signaling pathway (AID 743220; active means well fitted activation curve with a large enough effect in the signal ratio in the repeat runs, not every such curve was filed as active; the % refers to the signal ratio). The procedure, abridged:
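Beta-lactamase reporter under UAS control in GeneBLAzer FXR HEK 293T cells (5000/well) measured with LiveBLAzer FRET substrate after 2 h at room temperature. Compound exposure lasted 16 h at 37C.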

For test [14], the target named is Vitamin D3 receptor (Homo sapiens) (UniProt P11473). Briefly: qHTS assay to identify small molecule agonists of the vitamin D receptor (VDR) signaling pathway (AID 743222; calls by dose curve). Summed up:
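VDR-bla cells, 2,000/well; 4 h preincubation 37C; cpd (DMSO) 16 h; LiveBLAzer B/G substrate 2 h RT; fluorescence intensity read.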

The target of test [15] is Peroxisome proliferator-activated receptor delta (Homo sapiens) (UniProt Q03181). In words: qHTS assay to identify small molecule agonists of the peroxisome proliferator-activated receptor delta (PPARd) signaling pathway (AID 743212; calls by dose curve). The procedure, abridged:
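GeneBLAzer PPARd UAS-bla HEK293H cells (beta-lactamase reporter under UAS control), plated and rested 5 h at 37 C, then exposed to compounds in DMSO at 37 C; LiveBLAzer B/G FRET substrate added, 2 h room temperature, fluorescence read.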

The target in test [16] is Bile acid receptor (Homo sapiens) (UniProt Q96RI1). In words: qHTS assay to identify small molecule antagonists of the farnesoid-X-receptor (FXR) signaling pathway (AID 743217; active means well fitted inhibition curve with a large enough effect in the signal ratio in the repeat runs, not every such curve was filed as active; the % refers to the signal ratio). The procedure, abridged: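 HEK 293T FXR-UAS-bla, 5000 cells/well; compound + CDCA 50 uM final; 16 h, 37 °C; B/G FRET substrate 2 h RT; fluorescence.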
Bile acid receptor (Homo sapiens), sequence (Q96RI1 whole entry, looked up): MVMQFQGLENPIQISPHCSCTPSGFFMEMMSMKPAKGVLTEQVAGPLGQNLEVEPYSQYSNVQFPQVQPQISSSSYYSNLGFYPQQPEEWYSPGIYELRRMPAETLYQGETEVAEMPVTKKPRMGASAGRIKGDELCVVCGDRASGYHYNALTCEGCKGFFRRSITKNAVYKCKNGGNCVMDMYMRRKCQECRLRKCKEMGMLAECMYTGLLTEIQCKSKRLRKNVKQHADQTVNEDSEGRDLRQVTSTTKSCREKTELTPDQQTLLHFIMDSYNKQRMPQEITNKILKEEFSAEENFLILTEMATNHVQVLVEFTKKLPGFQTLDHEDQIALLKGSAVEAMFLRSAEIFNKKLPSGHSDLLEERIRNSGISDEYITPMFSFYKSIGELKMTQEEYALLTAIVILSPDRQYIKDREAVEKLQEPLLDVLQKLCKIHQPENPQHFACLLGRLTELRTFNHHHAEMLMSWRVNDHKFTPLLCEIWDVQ
Test [17] can be described thus: qHTS assay to identify small molecule agonists of the AP-1 signaling pathway (AID 1159526; calls by dose curve).
Test [18] deals with Retinoic acid receptor RXR-alpha (Homo sapiens) (UniProt P19793). Briefly: qHTS assay to identify small molecule agonists of the RXR signaling pathway (AID 1159527; calls by dose curve; further: nearly all actives have a fitted effect of over 35% in size). Summed up:
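Agonist-mode beta-lactamase reporter assay: HEK 293T RXR-alpha-UAS-bla cells treated 16 hr at 37 C with compounds, 9-cis retinoic acid as positive control. LiveBLAzer FRET substrate, 405 nm excitation, 460/530 nm emission.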

Vitamin D3 receptor (Homo sapiens), sequence (P11473 whole entry, looked up): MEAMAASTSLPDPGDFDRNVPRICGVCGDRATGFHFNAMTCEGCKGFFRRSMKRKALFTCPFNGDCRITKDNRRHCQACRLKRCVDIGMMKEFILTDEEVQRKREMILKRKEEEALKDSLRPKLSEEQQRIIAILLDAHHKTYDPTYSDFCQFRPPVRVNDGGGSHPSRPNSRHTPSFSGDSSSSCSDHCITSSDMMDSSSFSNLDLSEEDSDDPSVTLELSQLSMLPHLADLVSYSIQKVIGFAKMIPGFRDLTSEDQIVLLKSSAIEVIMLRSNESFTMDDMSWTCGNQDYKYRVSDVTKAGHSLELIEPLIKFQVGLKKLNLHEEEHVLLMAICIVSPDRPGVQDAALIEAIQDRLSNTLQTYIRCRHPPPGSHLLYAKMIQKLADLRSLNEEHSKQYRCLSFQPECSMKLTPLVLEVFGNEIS
Retinoic acid receptor RXR-alpha (Homo sapiens), sequence (P19793 whole entry, looked up): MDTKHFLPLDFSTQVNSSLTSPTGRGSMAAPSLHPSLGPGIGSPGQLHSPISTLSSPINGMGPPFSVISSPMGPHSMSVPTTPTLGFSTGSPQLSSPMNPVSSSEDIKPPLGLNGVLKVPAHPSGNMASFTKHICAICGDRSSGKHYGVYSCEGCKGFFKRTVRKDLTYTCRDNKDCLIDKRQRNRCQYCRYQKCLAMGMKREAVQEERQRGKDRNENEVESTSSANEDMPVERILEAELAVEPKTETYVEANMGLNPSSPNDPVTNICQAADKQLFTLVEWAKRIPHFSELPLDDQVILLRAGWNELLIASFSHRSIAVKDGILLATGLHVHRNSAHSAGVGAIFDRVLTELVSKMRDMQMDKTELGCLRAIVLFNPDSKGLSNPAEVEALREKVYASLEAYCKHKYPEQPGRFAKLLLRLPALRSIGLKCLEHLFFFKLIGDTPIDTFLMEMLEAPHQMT
Peroxisome proliferator-activated receptor delta (Homo sapiens), sequence (Q03181 whole entry, looked up): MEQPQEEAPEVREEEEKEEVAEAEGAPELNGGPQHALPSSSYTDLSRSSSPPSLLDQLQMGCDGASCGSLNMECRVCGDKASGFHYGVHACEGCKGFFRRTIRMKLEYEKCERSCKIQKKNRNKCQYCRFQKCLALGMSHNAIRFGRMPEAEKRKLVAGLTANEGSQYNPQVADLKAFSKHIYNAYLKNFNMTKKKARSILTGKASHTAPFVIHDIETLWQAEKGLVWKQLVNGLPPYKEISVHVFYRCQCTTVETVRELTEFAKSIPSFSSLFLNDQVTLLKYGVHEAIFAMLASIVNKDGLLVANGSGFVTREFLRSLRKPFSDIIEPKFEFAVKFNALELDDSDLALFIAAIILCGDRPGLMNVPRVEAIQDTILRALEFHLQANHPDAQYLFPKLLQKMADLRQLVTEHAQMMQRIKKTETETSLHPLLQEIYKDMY

`O=C1NCN(c2ccccc2)C12CCN(CCCC(c1ccc(F)cc1)c1ccc(F)cc1)CC2`: the Potency in test [1] is 21.1 µM (active); in [2], 21.1 µM (active); in [3], 26.6 µM (active); in test [4], 33.5 µM (active); in test [5] it was 23.9 µM (active); in test [6] it was 33.5 µM (active). Moreover, the Potency in test [7] and in test [8] was 21.3 µM (active) each time.

`CC(C)c1cccc(C(C)C)c1N1C(=O)c2ccc(O)cc2C1=O`: the Potency entry in test [3], in test [4] and in test [5] was “inactive” in each case. Also, the Potency in test [9] was 43.6 µM (active); in test [6], 27.3 µM (active).

Consider `CCN=C1C=CC(=C(c2ccc(N(CC)CC)cc2)c2ccc(N(CC)CC)cc2)c2ccccc21`, for which the Potency in test [1] was 3.87 µM (active); in [2], 12.2 µM (active); in [3] it was 6.88 µM (active); in test [4], 13.7 µM (active); in [9], 4.87 µM (active); in test [10] it was 19.4 µM (active). In addition, the Potency in test [5] is 38.7 µM (active); in [6], 6.82 µM (active); in [11], 2.71 µM (active); in test [7], 38.7 µM (active); in [8], 15.4 µM (active).

As to `COC(=O)NCCC[Si](OC)(OC)OC`, the Potency entry in test [1], in [3], in test [4], in [12], in [10] and in [5] was “inactive” each time. Also, the Potency result in test [6] and in test [7] was “inactive” each time. The Potency is 49 µM (active) in test [9] and 54.5 µM (active) in test [11].

In the case of `CCCCCCCOC(=O)c1ccc(O)cc1`, the Potency result is “inactive and 34.7 µM (active)” in test [2]; 54.9 µM (active) in test [5]; 49 µM (active) in test [7]; 55 µM (active) in test [8]. Further, the Potency result in test [3], in [13], in test [4], in test [14], in test [6] and in test [11] was “inactive” each time.

For `CCOC(=O)[C@@](C)(N)Cc1ccc(O)c(O)c1`, in [15], the result was inactive. In addition, the Potency result in test [2], in test [16], in [3], in test [13], in test [4] and in test [14] was “inactive” in each case. The Potency result in [12], in [9], in test [10], in [5], in [6] and in test [17] was “inactive” in each case. In addition, in test [8], the Potency result is “inactive”.

`CC(C)(c1cc(Br)c(O)c(Br)c1)c1cc(Br)c(O)c(Br)c1`: the Potency entry in test [3], in test [13], in test [4] and in [18] was “inactive” each time. The Potency is 43.5 µM (active) in test [10]; 48.8 µM (active) and 15.5 µM (active) in test [5]; 60.9 µM (active) in [6]; 48.8 µM (active) and 48.9 µM (active) in [7]; 54.8 µM (active) and 48.9 µM (active) and 46.3 µM (active) in test [8].

In the case of `Nc1ccc2cc3ccc(N)cc3nc2c1`, the Potency entry in [1], in test [2], in test [4], in test [5], in test [11] and in test [7] was “inactive” in each case. Further, the Potency in test [3] is 3.89 µM (active) and inactive; in test [9], 24.5 µM (active) and inactive; in test [6], 26.6 µM (active).

For the compound `CC=O`, the Potency was 45.7 µM (active) in test [1]; 40.7 µM (active) in [2]; 45.7 µM (active) in test [3]; 64.5 µM (active) in test [4]; 22.9 µM (active) in test [9]; 57.5 µM (active) in test [10]. Moreover, the Potency in [5] is 16.2 µM (active); in test [6], 63.9 µM (active); in test [11], 2.02 µM (active); in test [8] it was 14.4 µM (active).
